According to PubChem BioAssay AID2283364 (EPA ToxCast):
Records with an inconclusive call do not appear. Calls of active or inactive are those of the source. Rule for the calls: active = hit-call score of the fitted dose curve at least 0.9, where 1 is the maximum; inconclusive = response in the unintended direction; inactive = score below 0.9.

target: human FK-506 Binding Protein (FKBP12), FKBP1A (gene 2280) (UniProt P62942); assay: NVS_OR_hFKBP12: NovaScreen (NVS) Nuclear Receptor Binding Assay for human FK-506 Binding Protein (FKBP12)
Protocol: NVS_OR_hFKBP12 is a biochemical, single-readout assay that uses extracted gene-proteins from E. coli in a cell-free assay. Measurements were taken 0.75 hour after chemical dosing in a 48-well plate.NVS_OR_hFKBP12 is one of one assay component(s) measured or calculated from the NVS_OR_hFKBP12 assay. It is designed to make measurements of radioligand binding, a form of binding reporter, as detected with scintillation counting signals by Filter-based radiodetection technology.Data from the assay component NVS_OR_hFKBP12 was analyzed into 1 assay endpoint. This assay endpoint, NVS_OR_hFKBP12, was analyzed in the positive analysis fitting direction relative to DMSO as the negative control and baseline of activity. Using a type of binding reporter, loss-of-signal activity can be used to understand changes in the binding as they relate to the gene FKBP1A. Furthermore, this assay endpoint can be referred to as a primary readout, because the performed assay has only produced 1 assay endpoint. To generalize the intended target to other relatable targets, this assay endpoint is annotated to the misc protein intended target family, where the subfamily is chaperone.
Binding assays used specific radioligands (tritiated, iodinated) with non-radioactive competitive displacement ligands in agonist or antagonist protocols (as indicated) and various reference compounds and inhibitors to titrate specific binding to receptors and transporters. Most enzyme assays (CYPs, kinases, phosphatases, proteases, HDACs) used recombinant protein and specific substrates (fluorescence mostly, some colorimetric and radioactive) and inhibitors, followed by a biochemical separation of substrate and product. All assays for the biochemical HTS were initially run in duplicate at a single concentration (10 uM for CYP450 assays and 25 uM for all others). Assay-chemical combinations meeting a pre-defined threshold (e.g., 30% inhibition and other criteria defined below) were then run in singleton concentration-response format with maximum concentration of 20 uM for CYPs and 50 uM for all others. Each assay was run with positive and negative controls, and concurrent controls on every plate. The follow-up (secondary) screen tested active chemical-pairs in concentration series, as well as a few additional assays not tested in the primary screen, some selected negative inactives, and several cases re-run in the concentration series for confirmatory purposes.

Chain of human FK-506 Binding Protein (FKBP12), FKBP1A (gene 2280) (P62942 whole entry, looked up): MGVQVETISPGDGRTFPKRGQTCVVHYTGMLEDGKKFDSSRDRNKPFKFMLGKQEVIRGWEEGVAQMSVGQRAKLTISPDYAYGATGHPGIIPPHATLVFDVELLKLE

outcome, inactive:
COC(=O)c1ccccc1S(=O)(=O)NC(=O)Nc1nc(OC(F)F)cc(OC(F)F)n1, Cc1ccc(O)cc1, c1ccc2ccccc2c1, CCc1ccc(O)c(C(C)(C)C)c1, CCCCCCCCCCCC(=O)OC
